{
  "source": "PubChem BioAssay AID720649",
  "about": "(The Scripps Research Institute Molecular Screening Center, 2013)",
  "assay": "TO-PRO-1 dye complex inhibitors on d(CAG) DNA, dose response, counter-screen, biochemical, fluorescence, late stage (AID 720649)",
  "settings": "d(CAG) DNA duplex TO-PRO-1 dye displacement",
  "note": "Some of the results follow. The source made the active and inactive calls. The rule behind the calls is not given here.",
  "data": [
    {"smiles": "O=C1CC(=O)N(Cc2ccccc2)C(=O)N1CCCCCCN1C(=O)CC(=O)N(Cc2ccccc2)C1=O", "values": [
      {"measurement": "IC50", "result": "6.7 µM (active)"}
    ]}
  ]
}
